# According to PubChem BioAssay (EPA / NIEHS):
# Active and inactive are the calls of the source. Rule for the calls: active = hit-call score of the fitted dose curve at least 0.9, where 1 is the maximum; inactive = score below 0.9.
# Assay: CCTE_Harrill_HTTr_Viability_MCF7: CCTE's 6-hour Cell Viability Assessment for the High-Throughput Transcriptomics (HTTr) Platform, in MCF-7 cells cultured in DMEM + 10% fetal bovine serum, Harrill Lab (AID 2284010)
# Description: This is a cell-based assay that evaluates cell viability using high content imaging to evaluate membrane integrity using propidium iodide dye exclusion in a 384 well format.One of seven assay components measured from the CCTE_Harrill_HTTr_Viability assay. This was part of a full screening experiment. This is a cell-based assay that evaluates cell viability in MCF-7 cells cultured in DMEM + 10% fetal bovine serum. High content imaging is used to evaluate membrane integrity using propidium iodide dye exclusion. Measurements are taken at 6 hours after chemical dosing in 384-well format.The assay component endpoint CCTE_Harrill_HTTr_Viability_MCF7 was analyzed with bidirectional fitting relation to DMSO as the negative control and baseline of activity. Using a type of viability reporter, gain-of-signal activity can be used to evaluate membrane integrity using propidium iodide dye exclusion to understand changes in cytotoxicity. To generalize the intended target to other relatable targets, this assay endpoint is annotated to cell cycle, where the subfamily is cytotoxicity.
# Chemicals were tested in MCF7 cells in an eight point dilution series with a six hour exposure duration.
SMILES,outcome,AC50
O=C(O)c1cccnc1,inactive,
Cn1cnc2c1c(=O)[nH]c(=O)n2C,inactive,
COC(=O)CCC(=O)OC,inactive,
O=Cc1ccccc1C=O,inactive,
CC(COCC(C)OC(=O)c1ccccc1)OC(=O)c1ccccc1 (stereo not given),inactive,
CCCCC(CC)CO (stereo not given),inactive,
CC(=O)[C@@]1(O)CC[C@H]2[C@@H]3CCC4=CC(=O)CC[C@]4(C)[C@H]3CC[C@@]21C,inactive,
Oc1ccc(O)cc1,inactive,
CCCCCCCCCC[N+](C)(C)[O-],inactive,
Cc1c(C)c2c(c(C)c1O)CCC(C)(COc1ccc(CC3SC(=O)NC3=O)cc1)O2 (stereo not given),inactive,
Cc1cn([C@H]2C=C[C@@H](CO)O2)c(=O)[nH]c1=O,inactive,
O=C(O)CC(O)(CC(=O)O)C(=O)O,inactive,
O=C1OC(c2ccc(O)cc2)(c2ccc(O)cc2)c2ccccc21,inactive,
OCC(O)CO,inactive,
CC(=O)O,inactive,
CSc1ccc(Oc2ccc(S(N)(=O)=O)cc2CN(C)C)cc1C,inactive,
OCC(CO)n1cnc(-c2ccc(F)cc2)c1-c1ccnc(Oc2ccccc2)n1,inactive,
C=CCCCCCCCCCCCC,inactive,
C/C=C/C=C/C(=O)O,inactive,
C/C=C/c1ccc(OC)cc1,inactive,

SMILES,outcome,AC50
CC(C)(C)c1ccccc1,inactive,
S=c1[nH]c2ccccc2s1,inactive,
CC1(C)C(=O)NC(=O)N1CO,inactive,
CCOCCOCCO,inactive,
Cc1cc(Cc2ccc(N)c(C)c2)ccc1N,inactive,
CCCCC(CC)COC(=O)CCCCCCCC(=O)OCC(CC)CCCC (stereo not given),inactive,
Nc1nc(Cl)nc2c1ncn2[C@H]1C[C@H](O)[C@@H](CO)O1,inactive,
Cc1ccc(-c2cc(C(F)(F)F)nn2-c2ccc(S(N)(=O)=O)cc2)cc1,inactive,
O=C(O)CN(CC(=O)O)CC(=O)O,inactive,
Cc1ccc(C(C)(C)C)c(O)c1,inactive,
CCCCC(CC)COP(=O)(OCC(CC)CCCC)OCC(CC)CCCC (stereo not given),inactive,
CC(=O)CC(c1ccccc1)c1c(O)c2ccccc2oc1=O (stereo not given),inactive,
O=NO,inactive,
CC(C)NCC(O)c1ccc(O)c(O)c1 (stereo not given),inactive,
CCCCCCC(CCCCCCCCCCC(=O)OCC(COC(C)=O)OC(C)=O)OC(C)=O (stereo not given),inactive,
CCN(CC)CCOc1ccc(C(=C(Cl)c2ccccc2)c2ccccc2)cc1,inactive,
CCCCc1nc2cccnc2n1Cc1ccc(-c2ccccc2-c2nnn[nH]2)cc1,inactive,
C#CC(O)C(CC)CCCC (stereo not given),inactive,
NC(=Nc1ccccc1)Nc1ccccc1,inactive,
CN(C)CCCN1c2ccccc2Sc2ccc(Cl)cc21,,77.1 µM (active)
